Shown are actives, neighbours in structure and some others; about 9.2% of the full set was active somewhere.
Rab9 prom act: qHTS Assay for Rab9 Promoter Activators; Huh7 Rab9 promoter-luciferase reporter, luminescence, 24 h; Potency, µM (doses to about 9.22 µM), hits mostly activators; actives 2.8% (n = 320,000); AID 485297, 2010; note: nearly all actives have a fitted effect of over 60% in size
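Using Huh7 cells stably transfected with Rab9 promoter–luciferase, compounds were incubated 24 h at 37 °C, 5% CO2; luciferase luminescence was read 10 min after reagent addition.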
ELG1 repair inh: qHTS screen for small molecules that inhibit ELG1-dependent DNA repair in human embryonic kidney (HEK293T) cells expressing luciferase-tagged ELG1 | HEK293T ELG1-luciferase reporter, luminescence, 16 h; DNA damage induced by 5-fluorouridine | Potency, µM (series often up to 46.1 µM), hits mostly inhibitors | actives 2.3% (n = 330,000); note: nearly all actives have a fitted effect of over 55% in size
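In this reporter screen, reduction of luminescence relative to DMSO vehicle indicated activity. Compounds and 5-fluorouridine were added together to 2,000 cells per well, incubated for 16 hr at 37 °C, then developed with ONE-Glo.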
ELG1 genotoxic: qHTS screen for small molecules that induce genotoxicity in human embryonic kidney (HEK293T) cells expressing luciferase-tagged ELG1 | actives 1.3% (n = 330,000) | Potency, µM (series often up to 46 µM), usual class: activators | HEK293T ELG1-luciferase reporter, luminescence, 16 h | AID 504466, 2011; note: nearly all actives have a fitted effect of over 60% in size
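Genotoxic stress is detected as increased luminescence from luciferase-tagged ELG1 in HEK293T cells, measured with ONE-Glo after a 16 hr treatment at 37 °C.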
NPC1 promoter act: qHTS Assay for NPC1 Promoter Activators; Huh7 NPC1 promoter luciferase reporter, 24 h; actives 2.4% (n = 320,000); Potency, µM (highest dose often 9.22 µM), usual class: activators; note: nearly all actives have a fitted effect of over 60% in size
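Stably transfected Huh7 (NPC1 promoter→luciferase), 1500 cells/well in Opti-MEM + 10% FBS, 2 h settle, then compound 24 h at 37 °C. Luminescence after 10 min with Amplite reagent.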
FLuc modulator: qHTS profiling assay for firefly luciferase inhibitor/activator using purifed enzyme and Km concentrations of substrates (counterscreen for miR-21 project); Luciferin 4-monooxygenase (Photinus pyralis), P08659; purified FLuc, Km substrates, luminescence inhibition; Potency, µM (series often up to 57.5 µM), actives largely listed as inhibitors; actives 6.9% (n = 360,000); AID 588342, 2011; note: nearly all actives have a fitted effect of over 55% in size
Target sequence (P08659 whole entry, looked up): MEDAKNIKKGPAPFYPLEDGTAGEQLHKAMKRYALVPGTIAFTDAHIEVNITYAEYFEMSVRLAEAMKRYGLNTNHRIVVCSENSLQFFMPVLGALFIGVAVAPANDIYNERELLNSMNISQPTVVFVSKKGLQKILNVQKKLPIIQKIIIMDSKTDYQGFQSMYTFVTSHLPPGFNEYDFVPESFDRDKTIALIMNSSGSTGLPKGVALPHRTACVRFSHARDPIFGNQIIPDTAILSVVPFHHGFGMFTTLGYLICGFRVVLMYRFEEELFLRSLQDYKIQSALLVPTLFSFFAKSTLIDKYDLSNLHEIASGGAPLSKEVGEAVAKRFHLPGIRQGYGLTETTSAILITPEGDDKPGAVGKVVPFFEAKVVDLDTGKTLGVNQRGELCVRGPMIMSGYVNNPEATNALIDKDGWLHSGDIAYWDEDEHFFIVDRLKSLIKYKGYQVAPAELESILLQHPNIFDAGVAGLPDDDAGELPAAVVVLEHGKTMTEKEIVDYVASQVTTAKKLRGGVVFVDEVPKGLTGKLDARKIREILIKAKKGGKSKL
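Purified P. pyralis luciferase, 10 nM final, with Km-level 10 uM D-luciferin and 10 uM ATP in 50 mM Tris acetate pH 7.5, 10 mM Mg acetate, 0.01% Tween-20, 0.05% BSA; 6-point qHTS titration about 60 µM downward; luminescence read.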
SMN2 splice up: qHTS Assay for Enhancers of SMN2 Splice Variant Expression; HEK293 SMN2-luciferase splicing reporter, luminescence, 30-36 h; Potency, µM (top dose mostly 46.1 µM), usual class: activators; actives 2.8% (n = 210,000); AID 1458, 2008; note: nearly all actives have a fitted effect of over 55% in size
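qHTS luciferase splicing reporter: luminescence rises when SMN2 exon 7 is included in transfected HEK293 cells. Compound exposure lasted 30-36 h at 37C, with 4.5 mM final sodium butyrate as control, followed by a ONE-Glo read.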
Each line names hits and unclear results; the compound was inactive in the other large screens. Calls come from the whole dose curve; as a rule, active = well fitted curve in the direction sought with a large enough effect; inconclusive = small, poorly fitted or top-dose-only effect, or another doubt; inactive = no such curve, though single readings can be large; an effect the other way counts as inactive or inconclusive.

O=C(c1cccc(S(=O)(=O)N2CCCC2)c1)c1cccc(S(=O)(=O)N2CCCC2)c1	ELG1 repair inh 5.8µM
CC(C)C(=O)O/N=C1\CCS(=O)(=O)c2sccc21	none
CCOc1ccccc1C1N=C(c2ccc(OC)cc2)CC(c2ccccc2O)N1 (stereo not drawn)	Rab9 prom act inconclusive, ELG1 repair inh inconclusive, ELG1 genotoxic inconclusive, NPC1 promoter act inconclusive, FLuc modulator 19µM (no result: SMN2 splice up)
c1ccc2oc(SCc3cn4ccsc4n3)nc2c1	Rab9 prom act 3.55µM, ELG1 repair inh inconclusive, ELG1 genotoxic inconclusive, NPC1 promoter act 2.82µM, FLuc modulator 9.53µM, SMN2 splice up inconclusive
Cc1ccc(C)c(N2CCN(c3cnn(-c4nc5ccccc5s4)c(=O)c3Cl)CC2)c1	Rab9 prom act 1.58µM, ELG1 repair inh inconclusive, ELG1 genotoxic 18.4µM, NPC1 promoter act 2.24µM, FLuc modulator 6.75µM, SMN2 splice up inconclusive
C#CCNC(=O)C1=C[C@H](c2ccc(C(F)(F)F)cc2)C[C@H](OCc2ccc(CO)cc2)O1	none (no result: SMN2 splice up)
Cc1ccc(NC(=O)CNCc2cccs2)c(Br)c1	ELG1 repair inh inconclusive, ELG1 genotoxic inconclusive, FLuc modulator 27µM (no result: SMN2 splice up)
Nc1nonc1C(=O)N/N=C/c1cccc([N+](=O)[O-])c1	FLuc modulator 12µM
CCS(=O)(=O)N1Cc2ccccc2CC1C(=O)Nc1ccc(C)cc1 (stereo not drawn)	ELG1 repair inh inconclusive, ELG1 genotoxic inconclusive, FLuc modulator inconclusive
Cc1nn2c(NCc3ccccn3)cc(C(C)C)nc2c1-c1ccccc1	ELG1 repair inh inconclusive (no result: SMN2 splice up)
CC(C)COc1ccc(-c2nn(-c3ccccc3)cc2CO)cc1	FLuc modulator inconclusive (no result: SMN2 splice up)
CCOC(=O)C1CCC(CN(Cc2c(Cl)cccc2Cl)S(=O)(=O)c2ccc(Cl)cc2)CC1 (stereo not drawn)	none (no result: Rab9 prom act, ELG1 repair inh, ELG1 genotoxic, NPC1 promoter act, SMN2 splice up)
CCc1cccc(N2C(=O)N(Cc3c(F)cccc3Cl)c3ccccc3S2(=O)=O)c1	none (no result: Rab9 prom act, ELG1 repair inh, ELG1 genotoxic, NPC1 promoter act, SMN2 splice up)
COc1ccc(NC(=O)/C(C#N)=C/c2ccc(C)o2)cc1	FLuc modulator 2.69µM, SMN2 splice up 12.6µM (no result: Rab9 prom act, ELG1 repair inh, ELG1 genotoxic, NPC1 promoter act)
O=C1c2ccccc2C(O)N1c1cccnc1 (stereo not drawn)	none
CCCOc1ccc(/C=C2\SC(=S)N(CC3CCCO3)C2=O)cc1 (stereo not drawn)	FLuc modulator 9.53µM

Source: PubChem (National Center for Advancing Translational Sciences (NCATS))
